Data on 37 compounds can be found in PubChem BioAssay (NCI).

This is part of a sample that, as a whole, favours compounds with a hit. Of some 83,000 tested, about 20% had one in any assay.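 Cells were grown in 96-well plates and exposed to the test compound at a single concentration for 48 hours; results are reported as percent growth, with values below 10 considered active.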 Activity calls are given as the source filed them.

One assay has as its system NCI-H460 lung. The assay is described as follows: NCI-60 one-dose screen, 48 h (100 = growth as untreated, 0 = no growth, -100 = all killed). The following applies: 10 µM unless noted.
As to `C[C@]12CCc3sc(-c4ccccc4O)nc3C1=CC[C@@H]1[C@@H]2CC[C@]2(C)C(=O)CC[C@@H]12`, the growth was 108% (inactive). As to `CC[C@H](C)[C@H](NC(=O)[C@H]1CCCCN1C)C(=O)N(C)[C@H](CC(=O)c1nc(C(=O)N[C@@H](Cc2ccccc2)C[C@H](C)C(=O)O)cs1)C(C)C`, the growth is 91% (inactive).

As for `COc1cccc(/C=C/[N+](=O)[O-])c1`, the growth is 100% (inactive). For `O=C1CC2(CC3(Cl)C(Cl)=C(Cl)C2(Cl)C3(Cl)Cl)C(=O)O1` (stereo not drawn), the growth is 112% (inactive). Still for that read-out and setting: for `CC12CCC3C(CCC4=CC(=O)CCC43CF)C1CCC2=O` (stereo not drawn) the value was 109% (inactive); for `Nc1ccc(-c2nc3cc(F)ccc3[se]2)cc1F`, 11.7% (inactive).

Another assay concerns HOP-92 NSCLC. The description is as above. The following applies: 10 µM unless noted.
Regarding `COc1cc2c(=O)n(C3CCCCCCC3)c3c4cc[nH]c4ncc3c2cc1OC`, the growth was 46.2% (inactive). Still for that read-out and setting: for `C1CCC([PH+](C2CCCCC2)C2CCCCC2[PH+](C2CCCCC2)C2CCCCC2)CC1.[Au].[CH-]1CCCCC1CC1CCCC[N-]1` (stereo not drawn) the value was -34.4% (active); for `CCCCN1CCCC[C@@H]1C(=O)N[C@H](C(=O)N(C)[C@H](C[C@@H](OC(C)=O)c1nc(C(=O)NC2CCC(C(=O)OC)CC2)cs1)C(C)C)C(C)C` (stereo partly drawn), 37% (inactive); for `CS(=O)(=O)CCN1CC2CCCC(C2)C1`, 109% (inactive).

Turning to `COC(=O)[C@@H](C)C[C@H](Cc1ccccc1)NC(=O)c1nc([C@@H](C[C@H](C(C)C)N(C)C(=O)[C@@H](NC(=O)[C@H]2CCCCN2C)C(C)C)OC(C)=O)sc1C(C)C`, the growth is 30.6% (inactive). The same measure, in the same setting: the value for `C=CC[Se]C(=O)c1ccccc1OC(C)=O` was 15.2% (inactive); that for `CC(C)[C@@H]1NC(=O)[C@]2(C)CSC(=N2)c2csc(n2)CNC(=O)C[C@@H](/C=C/CCS)OC1=O` was -21.5% (active); that for `Clc1cccc(Cl)c1Cl` was 113% (inactive). Same read-out and setting: the value for `O=C(CC1(O)C(=O)Nc2ccc(Cl)cc21)c1ccc(C(=O)NCC2CCC3(CC2)OOC2(CCCCC2)OO3)cc1` (stereo not drawn) was -70.3% (active).

On to `COc1ccc(C(O)(C(=O)O)c2ccc(OC)cc2)cc1`, for which the growth was 95.1% (inactive).

Turning to `CCn1c2ccccc2c2cc(C(=O)c3ccc(C)c4ccccc34)ccc21`, the growth is 40.6% (inactive). On to `COC(=O)[C@]12CCC(C)(C)C[C@H]1[C@H]1C(=O)C[C@@H]3[C@@]4(C)C[C@@]5(CC(C)(C)[C@@H]4CC[C@@]3(C)[C@]1(C)CC2)OO[C@@](C)(C(F)(F)F)O5`, for which the growth was 98.8% (inactive). In the case of `CC[C@]12C=CCN3CC[C@@]4(c5ccc(OC)cc5N(C)[C@H]4[C@@](O)(C(=O)OC)[C@@H]1OC(=O)CCCC[P+](c1ccccc1)(c1ccccc1)c1ccccc1)[C@@H]32`, the growth is -30% (active).

As for `CCCCCCCCOC(=O)CCN1CC1`, the growth was 77% (inactive). On the same count and under the same terms, for `CC1[C@H](C)OC(=O)CC(O)CC(O)CC(O)CCC(O)C(O)C[C@]2(O)CC(O)C(C(=O)O)C(CC(OC3O[C@H](C)[C@@H](O)[C@H](N)[C@@H]3O)/C=C/C=C/C=C/C=C/CC/C=C/C=C/[C@H](C)[C@H]1O)O2` (stereo partly drawn) the value was 101% (inactive); for `c1cc2c(c3c1CCNC3)OCO2`, 120% (inactive). On the same count and under the same terms, for `Cc1ccc(N2COOC3(OOC2)C2CC4CC(C2)CC3C4)cc1` the value was 95.5% (inactive). The same measure, in the same setting: the value for `O=C(CC1(O)C(=O)N(Cc2ccccc2)c2ccc(Br)cc21)c1ccc(C(=O)NCC2CCC3(CC2)OOC2(CCCCC2)OO3)cc1` (stereo not drawn) was -74.1% (active); that for `C[C@@H]1C[C@@]2(C)[C@@H](CC[C@@H]3[C@@H]2CC[C@]2(C)C(=O)CC[C@@H]32)CC1=O` was 71.7% (inactive). As to `CCN(CC)c1ccc2c(c1)OC(N)=C(C#N)C2c1cc(OC)c2c(c1)OCO2` (stereo not drawn), the growth is 38.2% (inactive).

Consider `O=P(Oc1ccc(Cl)cc1)(N1CC1)N1CC1`, for which the growth is 81.2% (inactive). As to `O=[N+]([O-])c1cc(I)cc([N+](=O)[O-])c1`, the growth is 131% (inactive). Still for that read-out and setting: for `CC(=O)O[C@H](C[C@H](C(C)C)N(C)C(=O)[C@@H](NC(=O)[C@H]1CCCCN1C)C(C)(C)C)c1nc(C(=O)N[C@@H](Cc2ccccc2)C[C@H](C)C(=O)O)cs1` the value was 35.3% (inactive); for `CC[C@H](C)[C@H](NC(=O)[C@H]1CCCCN1C)C(=O)N(C)[C@H](C[C@@H](O)c1nc(C(=O)N[C@@H](Cc2ccccc2)C[C@H](C)C(=O)O)cs1)C(C)C`, 57.8% (inactive).

With `CN1CCC(O)(c2ccc(F)cc2)C(C(=O)c2ccc(F)cc2)C1` (stereo not drawn), the growth is 96.4% (inactive). Same read-out and setting: for `O=C1NC(=O)C(=Cc2cccn2CCCCCn2c3ccccc3c(=O)c3ccccc32)C(=O)N1` the value was 90.4% (inactive). Same read-out and setting: the value for `COC(=O)[C@@H](C[C@H](Cc1ccccc1)NC(=O)c1csc([C@@H](C[C@H](C(C)C)N(C)C(=O)[C@@H](NC(=O)[C@H]2CCCCN2C)C(C)C)OC(C)=O)n1)NC(=O)OCc1ccccc1` was 25.7% [9.5 µM] (inactive). As for `CN(C)CCCOc1ccc2c(c1)c(C(=O)C(=O)NCCO)cn2Cc1ccccc1`, the growth is 92.1% (inactive). `COc1cc(C=Nc2cc(Cl)cc(Cl)c2)ccc1N(CCCl)CCCl`: the growth is 77.3% (inactive). Still for that read-out and setting: the value for `CCOC(=O)N[C@H]1CCc2c(Br)c(OC)c(OC)c(OC)c2-c2ccc(SC)c(=O)cc21` was -4.54% (active); that for `C/C(CC(C)(C)N1CC1)=N\NC(=O)Nc1cccc2ccccc12` was 24.2% (inactive); that for `C[C@]12CCc3sc(-c4ccccc4O)nc3C1=CC[C@@H]1[C@@H]2CC[C@]2(C)C(=O)CC[C@@H]12` was 115% (inactive). Same read-out and setting: for `CC[C@H](C)[C@H](NC(=O)[C@H]1CCCCN1C)C(=O)N(C)[C@H](CC(=O)c1nc(C(=O)N[C@@H](Cc2ccccc2)C[C@H](C)C(=O)O)cs1)C(C)C` the value was 49% (inactive); for `COc1cccc(/C=C/[N+](=O)[O-])c1`, 78.9% (inactive); for `O=C1CC2(CC3(Cl)C(Cl)=C(Cl)C2(Cl)C3(Cl)Cl)C(=O)O1` (stereo not drawn), 107% (inactive). For `CC12CCC3C(CCC4=CC(=O)CCC43CF)C1CCC2=O` (stereo not drawn), the growth was 114% (inactive).

As for `Nc1ccc(-c2nc3cc(F)ccc3[se]2)cc1F`, the growth was 66% (inactive).
